According to paper PMC7862700, “An all-to-all approach to the identification of sequence-specific readers for epigenetic DNA modifications on cytosine”:

Experiments:
Assay in all cases: DAPPL (digital affinity profiling via proximity ligation, sequencing); 10 mM Tris-HCl pH 7.5, 50 mM NaCl, 1 mM DTT, 4% glycerol, room temperature, 30 min; GST-TFs on glutathione beads, 16-mer random dsDNA library, 0.1% formaldehyde crosslink after washing; high values mean tight binding
FLI1 = biological target: T1, FLI1 (Homo sapiens, UniProt Q01543 1-452); conditions: protein: recombinant; tags: N-terminal GST; dsDNA, one strand shown
T1 sequence: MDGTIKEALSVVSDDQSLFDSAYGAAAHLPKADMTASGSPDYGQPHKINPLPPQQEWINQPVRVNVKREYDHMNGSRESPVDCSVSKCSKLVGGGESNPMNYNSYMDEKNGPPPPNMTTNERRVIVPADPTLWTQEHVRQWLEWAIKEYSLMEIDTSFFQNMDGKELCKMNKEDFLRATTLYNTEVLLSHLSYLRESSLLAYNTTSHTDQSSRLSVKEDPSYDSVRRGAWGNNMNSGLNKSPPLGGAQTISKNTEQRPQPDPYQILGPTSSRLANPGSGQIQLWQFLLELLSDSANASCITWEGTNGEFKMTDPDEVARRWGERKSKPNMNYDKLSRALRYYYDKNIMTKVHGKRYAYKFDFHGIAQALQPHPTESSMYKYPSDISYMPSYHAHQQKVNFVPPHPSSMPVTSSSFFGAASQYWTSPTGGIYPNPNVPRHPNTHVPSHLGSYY
Outline: (§1)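 Pools were built from human transcription factors expressed in yeast as GST fusions, captured on glutathione beads and DNA-barcoded, along with a tag-only sample. Incubation with 200 nmole of a 16-mer random double-stranded DNA library lasted 30 min at room temperature in Tris/NaCl/DTT/glycerol buffer, and was followed by washing, 0.1% formaldehyde crosslinking, proximity ligation, PCR amplification and Illumina NextSeq500 sequencing. Binding signal is the quotient of each hexamer's read frequency for a factor and its frequency for the tag-only sample.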

SPI1 = SPI1 (Homo sapiens, UniProt P17947 1-270); conditions: protein: recombinant; tags: N-terminal GST; dsDNA, one strand shown
Outline: as §1

ELK3 = biological target: T2, ELK3 (Homo sapiens, UniProt P41970 1-407); conditions: protein: recombinant; tags: N-terminal GST; dsDNA, one strand shown
T2 sequence: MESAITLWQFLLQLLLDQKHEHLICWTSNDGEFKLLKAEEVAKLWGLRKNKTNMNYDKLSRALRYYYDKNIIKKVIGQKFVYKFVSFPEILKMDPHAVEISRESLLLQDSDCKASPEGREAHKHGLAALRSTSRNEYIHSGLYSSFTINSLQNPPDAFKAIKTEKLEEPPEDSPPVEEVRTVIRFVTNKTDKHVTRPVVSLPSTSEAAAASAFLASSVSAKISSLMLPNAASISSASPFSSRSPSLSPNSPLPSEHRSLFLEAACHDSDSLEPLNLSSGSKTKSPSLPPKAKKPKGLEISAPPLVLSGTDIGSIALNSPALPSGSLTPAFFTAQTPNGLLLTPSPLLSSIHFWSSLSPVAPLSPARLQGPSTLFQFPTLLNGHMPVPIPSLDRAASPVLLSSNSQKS
Outline: as §1

CRX = CRX (Homo sapiens, UniProt O43186 1-299); conditions: protein: recombinant; tags: N-terminal GST; dsDNA, one strand shown
Sequence of CRX (O43186 whole entry): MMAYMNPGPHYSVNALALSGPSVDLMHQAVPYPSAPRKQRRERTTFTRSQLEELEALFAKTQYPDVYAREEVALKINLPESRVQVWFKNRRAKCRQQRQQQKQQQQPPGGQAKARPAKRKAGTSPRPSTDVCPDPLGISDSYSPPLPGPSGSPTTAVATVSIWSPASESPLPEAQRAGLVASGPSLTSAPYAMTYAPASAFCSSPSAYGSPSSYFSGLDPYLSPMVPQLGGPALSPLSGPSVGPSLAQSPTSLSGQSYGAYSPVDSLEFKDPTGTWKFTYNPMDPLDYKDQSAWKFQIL
Outline: as §1

ELF5 = biological target: T3, ELF5 (Homo sapiens, UniProt Q9UKW6-2 1-255); conditions: protein: recombinant; tags: N-terminal GST; dsDNA, one strand shown
T3 sequence: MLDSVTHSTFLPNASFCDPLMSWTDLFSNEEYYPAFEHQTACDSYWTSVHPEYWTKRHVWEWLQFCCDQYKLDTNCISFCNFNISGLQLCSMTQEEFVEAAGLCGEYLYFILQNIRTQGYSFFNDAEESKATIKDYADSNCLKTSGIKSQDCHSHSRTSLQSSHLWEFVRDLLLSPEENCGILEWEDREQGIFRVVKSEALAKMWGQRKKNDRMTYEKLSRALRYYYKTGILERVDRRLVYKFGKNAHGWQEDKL
Outline: as §1

HSF1 = HSF1 (Homo sapiens, UniProt Q00613 1-529); conditions: protein: recombinant; tags: N-terminal GST; chain copies: 3; dsDNA, one strand shown
Sequence of HSF1 (Q00613 whole entry): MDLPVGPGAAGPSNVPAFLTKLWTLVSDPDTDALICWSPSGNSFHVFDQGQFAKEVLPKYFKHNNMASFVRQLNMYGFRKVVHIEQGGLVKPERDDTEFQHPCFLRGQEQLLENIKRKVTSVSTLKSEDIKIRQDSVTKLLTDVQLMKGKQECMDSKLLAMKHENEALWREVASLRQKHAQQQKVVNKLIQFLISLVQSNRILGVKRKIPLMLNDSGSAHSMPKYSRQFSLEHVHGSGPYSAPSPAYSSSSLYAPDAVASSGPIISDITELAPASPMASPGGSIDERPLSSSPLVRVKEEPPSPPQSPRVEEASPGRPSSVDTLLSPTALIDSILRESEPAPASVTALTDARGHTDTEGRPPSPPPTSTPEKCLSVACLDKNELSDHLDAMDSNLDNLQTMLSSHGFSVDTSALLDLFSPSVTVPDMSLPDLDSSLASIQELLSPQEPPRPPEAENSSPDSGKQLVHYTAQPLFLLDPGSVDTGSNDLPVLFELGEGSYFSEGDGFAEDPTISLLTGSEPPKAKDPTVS
Outline: as §1

SPIC = biological target: T4, SPIC (Homo sapiens, UniProt Q8N5J4 1-248); conditions: protein: recombinant; tags: N-terminal GST; dsDNA, one strand shown
T4 sequence: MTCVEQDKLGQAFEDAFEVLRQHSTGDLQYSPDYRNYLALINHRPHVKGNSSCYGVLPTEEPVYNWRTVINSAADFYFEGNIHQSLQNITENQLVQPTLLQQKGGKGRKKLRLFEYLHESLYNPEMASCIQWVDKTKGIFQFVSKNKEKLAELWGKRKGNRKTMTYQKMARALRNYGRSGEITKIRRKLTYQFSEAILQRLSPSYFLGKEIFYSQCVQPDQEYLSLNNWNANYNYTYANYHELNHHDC
Outline: as §1

Sequence | binding signal (FLI1) | binding signal (SPI1) | binding signal (ELK3) | binding signal (CRX) | binding signal (ELF5) | binding signal (HSF1) | binding signal (SPIC)
CGCGTA | 1.07 fold enrichment (6-mer frequency, TF over GST control) |  |  |  |  |  | 
AACCGC | 1.15 fold enrichment (6-mer frequency, TF over GST control) | 1.04 fold enrichment (6-mer frequency, TF over GST control) | 1.07 fold enrichment (6-mer frequency, TF over GST control) | 1.02 fold enrichment (6-mer frequency, TF over GST control) | 1 fold enrichment (6-mer frequency, TF over GST control) |  | 
AGGACC | 1.13 fold enrichment (6-mer frequency, TF over GST control) |  | 1.15 fold enrichment (6-mer frequency, TF over GST control) |  | 1.1 fold enrichment (6-mer frequency, TF over GST control) |  | 
TGCGCC | 1.17 fold enrichment (6-mer frequency, TF over GST control) | 1.22 fold enrichment (6-mer frequency, TF over GST control) | 1.07 fold enrichment (6-mer frequency, TF over GST control) |  | 1.11 fold enrichment (6-mer frequency, TF over GST control) |  | 
ACGCCG | 1.15 fold enrichment (6-mer frequency, TF over GST control) | 1.09 fold enrichment (6-mer frequency, TF over GST control) | 1.11 fold enrichment (6-mer frequency, TF over GST control) |  |  |  | 
GGTACA | 1.03 fold enrichment (6-mer frequency, TF over GST control) |  |  |  | 1 fold enrichment (6-mer frequency, TF over GST control) |  | 
TAGCGT |  |  |  | 1.15 fold enrichment (6-mer frequency, TF over GST control) |  | 1.04 fold enrichment (6-mer frequency, TF over GST control) | 1.02 fold enrichment (6-mer frequency, TF over GST control)
TAGGAT |  |  | 1.03 fold enrichment (6-mer frequency, TF over GST control) | 1.81 fold enrichment (6-mer frequency, TF over GST control) | 1.06 fold enrichment (6-mer frequency, TF over GST control) | 1.35 fold enrichment (6-mer frequency, TF over GST control) | 1.06 fold enrichment (6-mer frequency, TF over GST control)
AGAAGT |  | 1.24 fold enrichment (6-mer frequency, TF over GST control) | 1.11 fold enrichment (6-mer frequency, TF over GST control) |  | 1.1 fold enrichment (6-mer frequency, TF over GST control) | 1.45 fold enrichment (6-mer frequency, TF over GST control) | 1.19 fold enrichment (6-mer frequency, TF over GST control)
AGAGCT |  | 1.01 fold enrichment (6-mer frequency, TF over GST control) |  | 1.14 fold enrichment (6-mer frequency, TF over GST control) |  | 1.05 fold enrichment (6-mer frequency, TF over GST control) | 1.04 fold enrichment (6-mer frequency, TF over GST control)
AGGATG | 1.07 fold enrichment (6-mer frequency, TF over GST control) |  |  |  | 1.23 fold enrichment (6-mer frequency, TF over GST control) |  | 
AGCGAT |  | 1.07 fold enrichment (6-mer frequency, TF over GST control) | 1.23 fold enrichment (6-mer frequency, TF over GST control) | 1.29 fold enrichment (6-mer frequency, TF over GST control) |  | 1.1 fold enrichment (6-mer frequency, TF over GST control) | 1.11 fold enrichment (6-mer frequency, TF over GST control)
GACTTA |  |  |  | 1.93 fold enrichment (6-mer frequency, TF over GST control) |  | 1.34 fold enrichment (6-mer frequency, TF over GST control) | 1.08 fold enrichment (6-mer frequency, TF over GST control)
ACTGGA |  | 1.1 fold enrichment (6-mer frequency, TF over GST control) | 1.01 fold enrichment (6-mer frequency, TF over GST control) | 1.19 fold enrichment (6-mer frequency, TF over GST control) |  | 1.56 fold enrichment (6-mer frequency, TF over GST control) | 1.16 fold enrichment (6-mer frequency, TF over GST control)
CGAACG |  |  |  |  |  | 1.2 fold enrichment (6-mer frequency, TF over GST control) | 1.11 fold enrichment (6-mer frequency, TF over GST control)
ATAATG |  | 1.07 fold enrichment (6-mer frequency, TF over GST control) | 1.22 fold enrichment (6-mer frequency, TF over GST control) | 1.52 fold enrichment (6-mer frequency, TF over GST control) | 1.07 fold enrichment (6-mer frequency, TF over GST control) | 1.25 fold enrichment (6-mer frequency, TF over GST control) | 1.21 fold enrichment (6-mer frequency, TF over GST control)
CCCCTA |  | 1.08 fold enrichment (6-mer frequency, TF over GST control) | 1.38 fold enrichment (6-mer frequency, TF over GST control) | 1.15 fold enrichment (6-mer frequency, TF over GST control) | 1.1 fold enrichment (6-mer frequency, TF over GST control) | 1.02 fold enrichment (6-mer frequency, TF over GST control) | 1.25 fold enrichment (6-mer frequency, TF over GST control)
CGACTG |  | 1.04 fold enrichment (6-mer frequency, TF over GST control) | 1.02 fold enrichment (6-mer frequency, TF over GST control) |  | 1.04 fold enrichment (6-mer frequency, TF over GST control) | 1.02 fold enrichment (6-mer frequency, TF over GST control) | 1 fold enrichment (6-mer frequency, TF over GST control)
CTAGCG |  | 1.15 fold enrichment (6-mer frequency, TF over GST control) |  | 1.06 fold enrichment (6-mer frequency, TF over GST control) | 1.07 fold enrichment (6-mer frequency, TF over GST control) | 1.3 fold enrichment (6-mer frequency, TF over GST control) | 1.03 fold enrichment (6-mer frequency, TF over GST control)
CGTAAA |  | 1.09 fold enrichment (6-mer frequency, TF over GST control) | 1.17 fold enrichment (6-mer frequency, TF over GST control) | 1.15 fold enrichment (6-mer frequency, TF over GST control) | 1.14 fold enrichment (6-mer frequency, TF over GST control) | 1.17 fold enrichment (6-mer frequency, TF over GST control) | 1.09 fold enrichment (6-mer frequency, TF over GST control)
AGCAAA |  | 1.04 fold enrichment (6-mer frequency, TF over GST control) | 1.04 fold enrichment (6-mer frequency, TF over GST control) | 1.05 fold enrichment (6-mer frequency, TF over GST control) | 1 fold enrichment (6-mer frequency, TF over GST control) | 1.18 fold enrichment (6-mer frequency, TF over GST control) | 
TCGTAT |  | 1.02 fold enrichment (6-mer frequency, TF over GST control) | 1.01 fold enrichment (6-mer frequency, TF over GST control) | 1.09 fold enrichment (6-mer frequency, TF over GST control) | 1.01 fold enrichment (6-mer frequency, TF over GST control) | 1.06 fold enrichment (6-mer frequency, TF over GST control) | 1.06 fold enrichment (6-mer frequency, TF over GST control)
CGGTTA | 1.05 fold enrichment (6-mer frequency, TF over GST control) | 1 fold enrichment (6-mer frequency, TF over GST control) | 1 fold enrichment (6-mer frequency, TF over GST control) |  | 1.07 fold enrichment (6-mer frequency, TF over GST control) |  | 
CATTAA |  | 1.04 fold enrichment (6-mer frequency, TF over GST control) |  | 1.92 fold enrichment (6-mer frequency, TF over GST control) |  | 1.36 fold enrichment (6-mer frequency, TF over GST control) | 1.08 fold enrichment (6-mer frequency, TF over GST control)
TAGGGC |  | 1.01 fold enrichment (6-mer frequency, TF over GST control) |  | 1.22 fold enrichment (6-mer frequency, TF over GST control) | 1.03 fold enrichment (6-mer frequency, TF over GST control) | 1.05 fold enrichment (6-mer frequency, TF over GST control) | 1.11 fold enrichment (6-mer frequency, TF over GST control)
